# Measurements reported in PubChem BioAssay (NCATS).
# Results filed as inconclusive are left out. Values without a mark were called inactive. The call rests on the fitted dose curve; tested in HEK293 reporter line.
# Experiment: qHTS for Inhibitors of the Functional Ribonucleoprotein Complex (vRNP) of Lassa (LASV) Arenavirus: LASV Primary Screen - GLuc reporter signal (AID 1347082); further: nearly all actives have a fitted effect of over 60% in size
# Details: LASV minigenome vRNP, Gaussia luciferase reporter; series mostly up to 57.5 µM; activity change, negative = inhibition: at the top concentration
# On the % scale 0 is the no-effect control and ±100 the full control effect.
row,SMILES,"activity change, negative = inhibition"
1,CC1CCC[C@H](O)CCCCCc2cc(O)cc(O)c2C(=O)O1 (stereo not given in full),2%
2,C=C1C[C@H](O[C@@H]2O[C@H](CO)[C@@H](O)[C@H](O)[C@H]2O)[C@@H]2[C@H](OC(=O)[C@H]2C)[C@H]2[C@H](C)[C@@H](O)C[C@@H]12,-10.9%
3,CCC(C)C(=O)OCCc1ccccc1 (stereo not given),-0.761% [at 115 µM]
4,Cc1coc2c1C(=O)C(=O)c1c-2ccc2c(C)cccc12,-7.76%
5,CC(C=O)Cc1ccc(C(C)C)cc1 (stereo not given),14.4% [at 115 µM]
6,COc1cc(C(C)=O)cc(OC)c1O,4.15%
7,CC1NC(C(=O)O)Cc2c1[nH]c1ccccc21 (stereo not given),23.3%
8,CCNC(=O)CCCC=CC[C@@H]1[C@H](C=CC(O)CCc2ccccc2)[C@@H](O)C[C@@H]1O (stereo not given in full),-2.45%
9,CSC(=S)NCc1c[nH]c2ccccc12,3.83%
10,NC[C@@H]1O[C@@H](O[C@H]2[C@@H](O)[C@H](O[C@@H]3[C@@H](O)[C@@H](N)C[C@H](N)[C@H]3O[C@H]3O[C@H](CN)[C@@H](O)[C@@H](O)[C@H]3N)O[C@H]2CO)[C@H](N)[C@@H](O)[C@@H]1O,-1.08%
11,C=CC(=O)CCCCC,-10.8% [at 115 µM]
12,C[C@]12CCC3=C4CCC(=O)C=C4CC[C@@H]3[C@H]1CC[C@@]2(O)CC#N,-10.1%
13,CC12C=CC(=O)C=C1CCC1C2CCC2(C)C(C(=O)CO)CCC12 (stereo not given),-27.8%
14,NC(=O)C1=CN(C2OC(COP(=O)(O)OP(=O)(O)OC[C@H]3O[C@@H](n4cnc5c(N)ncnc54)[C@H](OP(=O)(O)O)[C@@H]3O)C(O)C2O)C=CC1 (stereo not given in full),-2.18%
15,CC(C)(O)C1CC[C@@]2(C)C3CCC4[C@@]5(C)CCCC(C)(C)C5C(O)C[C@]4(C)[C@]3(C)CC[C@@H]12 (stereo not given in full),1.12%
